This excerpt belongs to a sample that is enriched for hits.
BLM inh – qHTS Assay for Inhibitors of Bloom's syndrome helicase (BLM). recombinant BLM DNA unwinding, fluorescence dequenching. Potency, µM (highest dose often 56.1 µM), hits mostly inhibitors. actives 0.2% (n = 350,000). AID 2528, 2010; also: nearly all actives have a fitted effect of over 35% in size
Target sequence (P54132 whole entry, looked up): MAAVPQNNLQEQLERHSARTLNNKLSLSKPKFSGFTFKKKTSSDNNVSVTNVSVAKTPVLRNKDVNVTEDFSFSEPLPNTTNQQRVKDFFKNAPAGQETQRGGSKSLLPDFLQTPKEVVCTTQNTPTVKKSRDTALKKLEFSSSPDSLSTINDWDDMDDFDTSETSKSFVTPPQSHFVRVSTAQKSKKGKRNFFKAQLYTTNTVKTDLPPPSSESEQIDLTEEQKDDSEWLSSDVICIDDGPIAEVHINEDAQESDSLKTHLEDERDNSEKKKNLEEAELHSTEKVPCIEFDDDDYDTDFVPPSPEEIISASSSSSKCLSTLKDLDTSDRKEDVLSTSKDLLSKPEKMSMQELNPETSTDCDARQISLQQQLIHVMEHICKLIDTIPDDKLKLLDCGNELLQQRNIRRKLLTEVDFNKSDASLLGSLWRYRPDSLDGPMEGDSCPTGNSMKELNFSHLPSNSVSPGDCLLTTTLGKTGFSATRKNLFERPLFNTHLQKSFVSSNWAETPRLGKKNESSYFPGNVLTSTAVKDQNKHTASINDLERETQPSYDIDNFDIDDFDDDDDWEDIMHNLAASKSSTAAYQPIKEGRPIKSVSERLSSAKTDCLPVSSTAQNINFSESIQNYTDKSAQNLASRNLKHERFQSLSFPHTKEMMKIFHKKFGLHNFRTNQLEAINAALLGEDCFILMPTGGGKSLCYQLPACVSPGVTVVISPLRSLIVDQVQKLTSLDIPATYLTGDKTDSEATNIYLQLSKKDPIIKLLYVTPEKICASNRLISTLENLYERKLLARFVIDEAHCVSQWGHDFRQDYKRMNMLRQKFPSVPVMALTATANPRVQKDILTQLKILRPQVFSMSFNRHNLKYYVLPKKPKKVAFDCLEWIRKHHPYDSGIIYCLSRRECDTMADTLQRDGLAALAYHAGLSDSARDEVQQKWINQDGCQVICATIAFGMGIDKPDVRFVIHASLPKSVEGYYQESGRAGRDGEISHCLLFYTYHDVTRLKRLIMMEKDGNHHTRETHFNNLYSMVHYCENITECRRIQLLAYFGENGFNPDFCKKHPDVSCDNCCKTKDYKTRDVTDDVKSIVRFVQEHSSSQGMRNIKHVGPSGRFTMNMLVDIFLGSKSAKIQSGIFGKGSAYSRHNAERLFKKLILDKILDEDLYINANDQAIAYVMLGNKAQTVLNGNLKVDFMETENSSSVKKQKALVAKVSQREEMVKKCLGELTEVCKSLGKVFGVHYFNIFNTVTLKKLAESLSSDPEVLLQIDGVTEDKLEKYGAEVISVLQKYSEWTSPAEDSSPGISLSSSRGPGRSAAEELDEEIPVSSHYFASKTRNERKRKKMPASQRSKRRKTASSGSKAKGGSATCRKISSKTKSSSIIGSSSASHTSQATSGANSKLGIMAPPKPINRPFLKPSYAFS
L3MBTL1 block – qHTS Assay for the Inhibitors of L3MBTL1 | Lethal(3)malignant brain tumor-like protein 1 (Homo sapiens), Q9Y468 | AlphaScreen L3MBTL1–H3K9me1 peptide binding | Potency, µM (top dose mostly 57.1 µM), usual class: inhibitors | actives 0.66% (n = 230,000); also: nearly all actives have a fitted effect of over 60% in size
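L3MBTL1 (50 nM) pre-complexed 30 min with biotinylated H3(1-15)K9me1 peptide (75 nM), then compounds added for 30 min at room temperature; AlphaScreen streptavidin donor/nickel chelate acceptor beads (10 ug/mL final) read after 30 min dark incubation.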
RECQ1 inh-1 – qHTS Assay for Inhibitors of RecQ-Like Dna Helicase 1 (RECQ1). ATP-dependent DNA helicase Q1 (Homo sapiens), P46063. RECQ1 DNA unwinding, red fluorescence kinetic read. Potency, µM (doses to about 57.3 µM), hits mostly inhibitors. actives 0.54% (n = 240,000). AID 2549, 2010; also: nearly all actives have a fitted effect of over 30% in size
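50 nM RECQ1T1 preincubated 15 min with compound in Tris pH 8.0 buffer with MgCl2, DTT, Tween-20 and 2.5 ug/ml poly(dI-dC); started with 200 nM TAMRA/BHQ-2 forked duplex and 2 mM ATP. Unwinding read as fluorescence (525/598 nm), two reads 2 h apart.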
KDM4E inh – qHTS Assay for Inhibitors of Human Jumonji Domain Containing 2E (JMJD2E); JMJD2E catalytic domain, FDH-coupled NADH fluorescence (FDH is formaldehyde dehydrogenase); Potency, µM (series often up to 57.1 µM), usual class: inhibitors; actives 1.6% (n = 230,000); active = well fitted inhibition curve with a large enough effect, not every such curve was filed as active; inconclusive = small, poorly fitted or top-dose-only effect, or another doubt; inactive = no such curve, though single readings can be large or run the other way; also: nearly all actives have a fitted effect of over 50% in size
APE1 inh – qHTS Assay for Inhibitors of the Human Apurinic/apyrimidinic Endonuclease 1 (APE1); recombinant APE1, TAMRA/BHQ-2 abasic DNA cleavage fluorescence; actives 0.35% (n = 350,000); DNA repair nuclease/redox regulator APEX1 (Homo sapiens), P27695; Potency, µM (top dose mostly 65.8 µM), hits mostly inhibitors; AID 2517, 2012; also: nearly all actives have a fitted effect of over 55% in size
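Kinetic fluorescence read (525 ex/598 em nm, three reads 60 s apart) of AP-site incision; signal = third minus first read. Enzyme 0.75 nM, dual-labelled THF duplex 50 nM, compound preincubation 15 min RT.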
RECQ1 conf – Confirmation qHTS Assay for Inhibitors of RecQ-Like Dna Helicase 1 (RECQ1); shares compounds with RECQ1 inh-1; RECQ1 helicase DNA unwinding, fluorescence; Potency, µM (titrated, usually from 229 µM), hits mostly inhibitors; actives 28% (n = 610); AID 2708, 2010; also: nearly all actives have a fitted effect of over 45% in size
ADP FP counter – Counterscreen for RECQ1 Inhibitors: ADP Fluorescence Polarization Displacement Assay. ADP fluorescence polarization displacement counterscreen. Potency, µM (series often up to 228 µM), actives largely listed as inhibitors. shares compounds with RECQ1 inh-1. actives 27% (n = 530); also: nearly all actives have a fitted effect of over 45% in size
RECQ1 inh-2 – Confirmation qHTS Assay for Inhibitors of RecQ-Like Dna Helicase 1 (RECQ1) - Round 2 Cherry Picks; Potency, µM (highest dose often 119 µM), most hits filed as inhibitors; shares compounds with RECQ1 inh-1; recombinant RECQ1 DNA unwinding, red fluorescence; actives 15% (n = 1,100); also: nearly all actives have a fitted effect of over 50% in size
Hits are given with their value. Unless noted, calls follow the shape of the dose curve; as a rule, active = well fitted curve in the direction sought with a large enough effect; inconclusive = small, poorly fitted or top-dose-only effect, or another doubt; inactive = no such curve, though single readings can be large; an effect the other way counts as inactive or inconclusive.

For CCN1CCN(c2cc(C)c3cc(NC(=O)c4ccc(OC)c(OC)c4)ccc3n2)CC1 the results were BLM inh inactive, RECQ1 inh-1 22.4µM, KDM4E inh inconclusive, APE1 inh inactive and RECQ1 inh-2 inconclusive.
Screening Cc1cccc(N=C2NC(=O)/C(=C/C=C/c3ccco3)S2)c1 returned BLM inh inconclusive, L3MBTL1 block inconclusive, RECQ1 inh-1 35.5µM, KDM4E inh inconclusive, APE1 inh inconclusive and RECQ1 inh-2 inconclusive.
`O=C(Cn1nc(C(=O)O)c2ccccc2c1=O)Nc1nc(-c2ccccc2)cs1` gave BLM inh inactive, L3MBTL1 block inactive, RECQ1 inh-1 inactive, KDM4E inh inactive, APE1 inh inactive, RECQ1 conf inactive and ADP FP counter inactive.
Screening Cc1nnc(NC(=O)c2sc3nc(-c4cccs4)cc(C(F)(F)F)c3c2N)s1 returned BLM inh inactive, L3MBTL1 block inactive, RECQ1 inh-1 inconclusive, KDM4E inh inconclusive and APE1 inh inactive.
For Cc1oc(-c2ccccc2F)nc1CS(=O)(=O)CC(=O)N1CCN(c2cccc(C(F)(F)F)c2)CC1 the results were BLM inh inactive.
For Cc1ccc(C)c(NC(=O)c2cc(S(=O)(=O)NCCc3ccccc3)ccc2F)c1 the results were BLM inh inactive.
For COc1ccc(-c2nc3cnc(N4CCOCC4)nc3n(-c3ccc(OC)cc3)c2=O)cc1 the results were BLM inh inactive, RECQ1 inh-1 inconclusive, APE1 inh 14.1µM and RECQ1 inh-2 inactive.
Screening Cc1ccccc1NC(=O)Cn1nc(C(=O)O)c2ccccc2c1=O returned BLM inh inactive and APE1 inh inactive.
Cc1ccc(/C=N/NC(=O)CNC(=O)COc2ccccc2)cc1 was read as BLM inh inactive, L3MBTL1 block inactive, RECQ1 inh-1 inactive, KDM4E inh inactive and APE1 inh inactive.
For Cn1c(Cn2nnc3ccccc32)nnc1SCC(=O)N1c2ccccc2Sc2ccccc21 the results were BLM inh inactive, L3MBTL1 block inactive, RECQ1 inh-1 inactive, KDM4E inh inactive, APE1 inh inconclusive, RECQ1 conf inactive and ADP FP counter inactive.
`Cc1ccc(NC2=Nc3ccccc3N3C2=Nc2c(c(C)nn2-c2ccccc2)C3c2ccc(O)c(O)c2)cc1` (centres undefined) gave BLM inh inactive, L3MBTL1 block inactive, RECQ1 inh-1 31.6µM, KDM4E inh 28.2µM, APE1 inh inactive and RECQ1 inh-2 inconclusive.
`CCCCc1cc(=O)oc2c(CN3CCCC3)c(O)ccc12` gave BLM inh inactive, L3MBTL1 block inactive, RECQ1 inh-1 inactive, KDM4E inh inconclusive and APE1 inh inactive.
`COc1cccc([C@@H]2Oc3ccc(Br)cc3C(=O)[C@H]2OC(=O)NCc2ccco2)c1` gave BLM inh inactive, RECQ1 inh-1 inactive, KDM4E inh inactive and APE1 inh inactive.
O=C(Nn1c(C2CCCCC2)nc2ccccc2c1=O)c1ccc(Cl)c([N+](=O)[O-])c1 was read as BLM inh inactive, L3MBTL1 block inactive, RECQ1 inh-1 inactive, KDM4E inh inactive and APE1 inh inactive.
`Cc1ccccc1NS(=O)(=O)c1ccc2[nH]cc(C(=O)NC(C)c3ccccc3)c(=O)c2c1` (centres undefined) gave BLM inh inactive.
For Cc1cc(F)ccc1NC(=O)c1cc(S(=O)(=O)N2CCOCC2)cn1C the results were BLM inh inactive, L3MBTL1 block inactive and APE1 inh inactive.
Screening COc1ccc(OC)c(-c2c3cc(O)c(=O)cc-3oc3cc(O)c(O)cc23)c1 returned BLM inh 28µM, L3MBTL1 block 0.79µM, RECQ1 inh-1 35µM, KDM4E inh 11µM, APE1 inh 32µM and RECQ1 inh-2 40µM.
`Cc1cc(C(=O)Nn2c(C3CCCCC3)nc3ccccc3c2=O)ccc1[N+](=O)[O-]` gave BLM inh inactive, L3MBTL1 block inactive, RECQ1 inh-1 25µM, KDM4E inh inactive, APE1 inh inactive and RECQ1 inh-2 inactive.
`Cc1ccc(S(=O)(=O)N2CCC(C(=O)NCCN3CCCCCC3)CC2)cc1` gave BLM inh inactive, L3MBTL1 block inactive, RECQ1 inh-1 inconclusive, KDM4E inh inactive, APE1 inh inactive and RECQ1 inh-2 inactive.
`COc1cccc(C(=O)Nc2cccc(C(=O)NC3=NN(c4c(Cl)cc(Cl)cc4Cl)C(=O)C3)c2)c1` gave BLM inh inactive, L3MBTL1 block inconclusive, RECQ1 inh-1 31.6µM, KDM4E inh inactive, APE1 inh inactive and RECQ1 inh-2 inconclusive.
`CCc1ccc(NC(=O)COC(=O)c2ccc(Cl)c(S(=O)(=O)N3CCCCCC3)c2)cc1` gave BLM inh inactive, L3MBTL1 block inactive, RECQ1 inh-1 inconclusive, KDM4E inh inactive, APE1 inh inactive and RECQ1 inh-2 inconclusive.
For Cc1ccc(Nc2nc(Nc3ccc(Cl)cc3)nc(N3CCOCC3)n2)cc1 the results were RECQ1 conf inactive.
For CCOc1ccc(C(=O)Nc2ccc(NC(=S)NC(=O)CC)cc2)cc1Cl the results were BLM inh inactive, L3MBTL1 block inactive, RECQ1 inh-1 inactive, KDM4E inh inactive and APE1 inh inactive.
`COc1ccc(/C=N/NC(=O)c2ccncc2)cc1[N+](=O)[O-]` gave BLM inh inactive, RECQ1 inh-1 inactive, KDM4E inh inactive and APE1 inh inactive.
COCCn1c(-c2ccccc2)cnc1N was read as BLM inh inactive, L3MBTL1 block inactive, RECQ1 inh-1 inactive, KDM4E inh inactive and APE1 inh inactive.

Assay outcomes as filed in PubChem BioAssay.
